The list shows a part of the results. Calls of active or inactive are those of the source. No stated cut-off is given here; in the data, active means inhibition above about 40%; inactive means the rest.
Tested on: Fam108b (ABHD17B) [Mus musculus]
Assay: inhibition of mouse Fam108b by HTS hits, late-stage follow-up, biochemical, gel-based ABPP, soluble recombinant form (AID 588649)
Conditions: fluorophosphonate probe, at 20 µM, hits give high values

SMILES	inhibition
COc1ccc(/C=C/C(=O)OCC(=O)Nc2cccc(Oc3ccccc3)c2)c(OC)c1	90% (active)
CC[N+](C)(CC)CCC[n+]1c(-c2ccccc2)c2cc(N)ccc2c2ccc(N)cc21	25% (inactive)
COc1ccc(NS(=O)(=O)c2cc(NC(=O)CC(=O)c3ccc([N+](=O)[O-])cc3)ccc2C)cc1	25% (inactive)
Cc1ccc(S(=O)(=O)N=C2C=C(Sc3ncn[nH]3)C(=O)c3ccccc32)cc1	90% (active)
Oc1c(Cl)cc(Cl)c(Cl)c1Cc1c(O)c(Cl)cc(Cl)c1Cl	65% (active)
O=C(Nc1ccc(-c2csc(Nc3cccc(C(F)(F)F)c3)n2)cc1)c1cccc(C(F)(F)F)c1	85% (active)
O=C(NNc1c2ccccc2nc2ccccc12)c1cc2ccccc2cc1O	10% (inactive)
Nc1ccc2nc3c(=O)[nH]c(=S)[nH]c3nc2c1	0% (inactive)
